POLI inh: qHTS for Inhibitors of Polymerase Iota. Pol iota fluorescent replication assay, 10 min. Potency, µM (titrated, usually from 115 µM), inactives show top-dose activity, negative = inhibition, most hits filed as inhibitors. hit rate 1% among 390,000
Target sequence (Q9UNA4 whole entry, looked up): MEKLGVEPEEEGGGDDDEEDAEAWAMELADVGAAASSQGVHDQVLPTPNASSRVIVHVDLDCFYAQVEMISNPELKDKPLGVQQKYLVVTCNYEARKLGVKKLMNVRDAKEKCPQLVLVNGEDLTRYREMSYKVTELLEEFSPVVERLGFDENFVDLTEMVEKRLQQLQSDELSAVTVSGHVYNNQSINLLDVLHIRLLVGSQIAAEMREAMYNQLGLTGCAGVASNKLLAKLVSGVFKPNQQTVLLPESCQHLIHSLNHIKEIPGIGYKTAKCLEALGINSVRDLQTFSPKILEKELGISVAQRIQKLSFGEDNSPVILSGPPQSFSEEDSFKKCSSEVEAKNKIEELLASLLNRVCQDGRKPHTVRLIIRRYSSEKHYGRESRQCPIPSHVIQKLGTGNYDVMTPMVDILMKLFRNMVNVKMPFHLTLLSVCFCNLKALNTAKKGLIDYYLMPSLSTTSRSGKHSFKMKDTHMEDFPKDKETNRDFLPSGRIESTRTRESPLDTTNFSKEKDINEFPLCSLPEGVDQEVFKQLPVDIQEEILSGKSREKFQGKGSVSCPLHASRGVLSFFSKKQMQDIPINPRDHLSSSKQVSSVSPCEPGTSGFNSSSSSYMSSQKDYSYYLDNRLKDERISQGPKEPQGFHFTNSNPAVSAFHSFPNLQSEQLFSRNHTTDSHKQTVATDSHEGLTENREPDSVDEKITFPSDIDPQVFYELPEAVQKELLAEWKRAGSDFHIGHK
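Pol iota at 10 nM preincubated 15 min with compounds at room temperature; reaction started with fluorescent substrate, 50 nM final. Fluorescence read kinetically at 0 and 10 min; buffer-only wells as negative control.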
WRN inhibitor: qHTS for Inhibitors of WRN Helicase; Potency, µM (highest dose often 114 µM), inactives show at the highest dose activity change, negative = inhibition, hits mostly inhibitors; WRN helicase unwinding, fluorescent forked duplex, kinetic; AID 651768, 2012; hit rate 0.46% among 360,000; further: on the % scale 0 is the no-effect control and ±100 the full control effect; nearly all actives have a fitted effect of over 55% in size
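Screening of the MLSMR collection measured strand separation of a quenched forked DNA duplex (100 nM) by 20 nM WRN with 2 mM ATP, all final. Compounds were preincubated with enzyme 15 min at room temperature.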
Pol beta inh: qHTS Assay for Inhibitors of DNA Polymerase Beta | P06746 | Pol beta primer extension/strand displacement, fluorescence kinetic | Potency, µM (top dose mostly 114 µM), for the others: top-dose activity change, negative = inhibition, most hits filed as inhibitors | hit rate 1.3% among 340,000 | AID 485314, 2010; further: on the % scale 0 is the no-effect control and ±100 the full control effect
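Values derive from four-parameter Hill fits of normalized kinetic data: reads at 0 and 10 min following addition of 50 nM substrate to 10 nM Pol beta preincubated 15 min with compound.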
POLH inh: qHTS for Inhibitors of Polymerase Eta; DNA polymerase eta (Homo sapiens), Q9Y253; Potency, µM (highest dose often 114 µM), without a hit: at the top dose activity change, negative = inhibition, actives largely listed as inhibitors; recombinant Pol eta, fluorescent DNA replication assay; hit rate 1.2% among 390,000; AID 588591, 2011; further: on the % scale 0 is the no-effect control and ±100 the full control effect
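Pol eta at 10 nM preincubated with compounds 15 min at room temperature; reaction started with fluorescent substrate (50 nM final) and read kinetically at 0 and 10 min.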
FEN1 inhibitor: qHTS Assay for the Inhibitors of Human Flap endonuclease 1 (FEN1); hit rate 0.35% among 390,000; Recombinant FEN1 flap cleavage, fluorescence, 15 min; P39748; Potency, µM (series often up to 114 µM), inactives show at the top dose activity change, negative = inhibition, most hits filed as inhibitors; further: on the % scale 0 is the no-effect control and ±100 the full control effect; nearly all actives have a fitted effect of over 65% in size
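Recombinant FEN1 (10 nM) was preincubated with pin-transferred compounds for 15 min at room temperature, then flap DNA substrate (50 nM final) was added. Plates were read at 0 and 15 min, and normalized concentration–response data were fitted to a four-parameter Hill equation.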
POLK inh: qHTS for Inhibitors of Polymerase Kappa. DNA polymerase kappa (Homo sapiens), Q9UBT6. purified Pol kappa, fluorescent DNA synthesis assay, 10 min. Potency, µM (top dose mostly 107 µM), inactives show at the highest dose activity, negative = inhibition, usual class: inhibitors. AID 588579, 2011. hit rate 0.53% among 400,000; further: on the % scale 0 is the no-effect control and ±100 the full control effect
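Fluorescent qHTS in 1536-well format: enzyme (10 nM) and compound sat 15 min at room temperature before 50 nM substrate (final) was added. Signal taken at 0 and 10 min; no-enzyme buffer wells were negative controls.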
* = called active by the depositor; ? = inconclusive; · = not tested or not shown; [ ] = remark or other dose. A selection: hits, their analogues and other compounds. The true share with any hit is near 2.4%. The call rests on the fitted dose curve; in most records, active means well fitted curve in the direction sought with a large enough effect; inconclusive means small, poorly fitted or top-dose-only effect, or another doubt; inactive means no such curve, though single readings can be large; an effect the other way counts as inactive or inconclusive. Potency means the concentration at half of the fitted maximal effect.

SMILES	POLI inh	WRN inhibitor	Pol beta inh	POLH inh	FEN1 inhibitor	POLK inh
O=C1CCCC(O)=C1N=Nc1ccc(Cl)c(Cl)c1	-19%	0%	?	-18%	4%	-4%
COc1ccc(NC(=O)NCc2cccn2Cc2ccc(F)cc2)cc1OC	23%	·	-21%	-15%	12%	-9%
CC(=O)Nc1cccc(NC(=O)CCn2cnc3cc(C)c(C)cc32)c1	?	-9%	25µM*	?	-5%	-32%
COc1cccc(NC(=O)C2CCN(S(=O)(=O)c3c(C)noc3/C=C/c3cccs3)CC2)c1	?	·	3%	-12%	-16%	-19%
OCC1(CO)COC(C(Cl)(Cl)Cl)OC1	·	·	·	·	·	3%[19.4 µM]
Cc1c(N2C(=O)c3ccc4c5c(ccc(c35)C2=O)CC4)c(=O)n(-c2ccccc2)n1C	5.6µM*	?	5µM*	2.8µM*	50µM*	50µM*
O[C@@H]1COC2[C@@H](O)CO[C@@H]21 (some centres not stated)	·	·	·	·	·	-14%[12 µM]
COc1ccccc1CNc1ncnc2ccc(-c3ccccc3C#N)cc12	·	·	·	·	·	5%[60.1 µM]
COc1ccc(/C=C2/C(=O)N(c3ccccc3)N=C2C)cc1Br	1.3µM*	-17%[11.6 µM]	18%	?	?	3%
Cc1ccc2[nH]cc(C(O)c3c[nH]c4ccc(C)cc34)c2c1	55%	·	·	·	-14%	0%
O=C(O)c1ccccc1NS(=O)(=O)c1ccc(NN=Cc2cccc(Cl)c2)c([N+](=O)[O-])c1	?	?	·	20µM*	?	-28%
COc1ccc2cc(OCC(=O)NNC(=O)Nc3ccc(OC)c(OC)c3)ccc2c1	20µM*	0%[11.6 µM]	50µM*	?	?	-35%
CC1(C)CC(=O)C(C(C2=C(O)CC(C)(C)CC2=O)c2ccc([N+](=O)[O-])cc2)C(=O)C1 (configuration not stated)	1%	-29%[57.1 µM]	8%[57.1 µM]	-9%	-1%	-6%
Cc1nn(-c2ccc(Cl)cc2)c(=O)c2ccccc12	-3%	-2%	0%	-12%	-8%	-8%
O=C(NC1CCCC1)c1ccc2nc(-c3ccco3)c(-c3ccco3)nc2c1	?	40µM*	50µM*	3.5µM*	?	22µM*
O=C(O)c1cn(C2CC2)c2cc(N3CCNCC3)c(F)cc2c1=O	·	·	·	·	·	-8%[60.1 µM]
COc1ccc(C(=O)c2ccccc2)c(O)c1O	·	·	·	·	·	10µM*
CCC(=O)N1CCc2cc(S(=O)(=O)CCC(=O)Nc3ccc(Cl)c(C(F)(F)F)c3)ccc21	12%	·	8%	-14%	18%	-8%
CSCC[C@H](NC(=O)CNC(=O)CNC(=O)[C@H](CO)NC(=O)[C@H](CCCNC(=N)N)NC(=O)[C@H](CO)NC(=O)[C@H](CC(C)C)NC(=O)[C@H](CC(C)C)NC(=O)CNC(=O)[C@H](C)NC(=O)[C@H](CC(C)C)NC(=O)[C@H](CCCNC(=N)N)NC(=O)[C@H](Cc1cnc[nH]1)NC(=O)[C@@H](NC(=O)[C@@H](N)C(C)C)[C@@H](C)O)C(=O)N[C@H](C(=O)N[C@@H](CCCCN)C(=O)N[C@@H](CO)C(=O)N[C@@H](CC(N)=O)C(=O)N[C@@H](Cc1ccccc1)C(=O)N[C@H](C(=O)N1CCC[C@H]1C(=O)N[C@H](C(=O)N[C@@H](CC(N)=O)C(=O)N[C@H](C(=O)NCC(=O)N[C@@H](CO)C(=O)N[C@@H](CCCCN)C(=O)N[C@@H](C)C(=O)N[C@@H](Cc1ccccc1)C(N)=O)C(C)C)[C@@H](C)O)C(C)C)C(C)C	·	·	·	·	·	15%[60.1 µM]
CC(C)(C)c1ccccc1OCCCCCNCCO	71µM*	-16%[11.6 µM]	-10%	-4%	-15%	5%
Cc1ccc(S(=O)(=O)N2CN(CC3CCCO3)c3nc4ccccc4nc32)c(C)c1 (configuration not stated)	71µM*	-2%[11.6 µM]	-8%	-18%	-1%	-18%
Cc1[nH]n(-c2ccccc2)c(=O)c1C(C[N+](=O)[O-])c1ccc(F)cc1 (configuration not stated)	2.2µM*	?	0%	-20%	-19%	-6%
CCC1=NN2C(=N)/C(=C/c3ccc(OS(=O)(=O)c4ccccc4)cc3)C(=O)N=C2S1	1%	-28%[57.1 µM]	?	45µM*	-13%	-11%
COc1ccc(/C=C(\C#N)C(=O)NCCc2ccccc2)cc1OCc1ccccc1	10%	-3%	-3%	-21%	-7%	2%
COc1cc(Cl)c(C)cc1NC(=O)Cn1ncc2c3ccccc3n(Cc3ccccc3)c2c1=O	-3%	·	7%	-7%	-6%	-12%
SMILES	POLI inh	WRN inhibitor	Pol beta inh	POLH inh	FEN1 inhibitor	POLK inh
Cn1c(=O)c(C#N)c(-c2ccc(F)cc2)c2cc(C(=O)c3cc(Cl)cc(Cl)c3O)cnc21	?	-4%[11.6 µM]	?	40µM*	-8%	-52%
Cc1ccc(S(=O)(=O)Oc2cccc(/C=N/Nc3ccc(C(=O)O)cc3)c2)cc1	1%	-15%	-9%	79µM*	-23%	5%
C=CCn1c(COc2ccccc2F)nnc1SCC(=O)NC(=O)NCc1ccco1	32µM*	-18%	40µM*	?	-6%	?
Cc1cccc(/C=C/C(=O)c2ccc([N+](=O)[O-])o2)c1	11µM*	-5%	·	?	2%	13%
CCN(CC(=O)NC1CCS(=O)(=O)C1)S(=O)(=O)c1ccc(F)cc1 (configuration not stated)	-46%	-21%	16µM*	?	-5%	-22%
CCN(CC)CC(=O)c1c(C)n(C)c2ccc(OC)cc12	?	·	·	·	1%	2%
Cc1cc(C)c(S(=O)(=O)NCCSCc2ccco2)c(C)c1	22µM*	-12%[11.6 µM]	·	20µM*	-23%	?
CC1=CC(=O)C2=C(C)CC[C@H]3[C@H](C)C(=O)O[C@@H]3C12 (some centres not stated)	·	·	·	·	·	10%[60.1 µM]
N#CN=c1snc(-c2ccccc2Cl)n1-c1ccccc1Cl	59%	·	·	·	-18%	-24%
CCNc1ncc2nc(-c3cc(F)cc(F)c3)c(=O)n(C3CC3)c2n1	·	·	·	·	·	0%[60.1 µM]
Nc1nc(N)c2c(Oc3ccc(F)cc3)cccc2n1	?	·	·	·	7%	-12%
COc1cc2c(O)cc(C(=O)O)c(-c3cc(OC)c(OC)c(OC)c3)c2cc1OC	?	-2%[11.6 µM]	·	89µM*	-4%	8%
